Assay results published in PubChem BioAssay AID652058 (Broad Institute, 2013).
Among all 1,200 compounds or so, about 870 (72%) were called active. Roughly 3% stayed inconclusive and do not appear here.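 How the source made its calls: active means every test run fits a falling curve whose half-maximal concentration is at most twice the top valid dose; inconclusive means runs disagree, or flat 30 to 70% inhibition, or poor fit; inactive means every run inactive: flat, rising or weaker potency.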 The set was probably picked from earlier hits. Only a sample is shown. Results with a measured potency or affinity are listed apart.

Assay: blockers of HIV-1 ZM109 envelope-driven cell-cell fusion – HeLa effector, CEM target cells, luciferase, cherry-pick, dose response (AID 652058);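 further: 0% = neutral control wells and -100% = maraviroc 300 nM wells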
Details: HeLa Env/CEM cell fusion, 16-24 h; series mostly up to 35 µM; activity change, negative = inhibition: at the top concentration

Activity change, negative = inhibition, inactive:
Cc1[nH]c2ccccc2c1/C=N\NC(=O)c1ccccc1Cl 39.8%
COc1ccc(CCNC(=O)C2CCCN(Cc3nc(-c4cccc(Cl)c4)oc3C)C2)cc1OC (stereo not drawn) -35.4%
O=C(NCc1cccc(F)c1)[C@@H]1[C@@H](CO)[C@@H]2Cn3c(ccc(-c4cccnc4)c3=O)[C@H]1N2CC1CC1 -17.1%
N#C[C@@H]1[C@H](c2ccc(-c3ccccc3F)cc2)[C@@H](CO)N1C(=O)Cc1ccccc1 -31.2%
CCCNC(=O)N1[C@H](C#N)[C@H](c2ccc(-c3cccc(OC)c3)cc2)[C@@H]1CO 127%
S=c1nc[nH]c2c1[nH]c1ccc(Cl)cc12 77%
Cc1cc(C(=O)CN2C(=O)c3ccccc3S2(=O)=O)c(C)n1C(C)C -55.3%
Cc1onc(-c2ccccc2)c1C(=O)Nc1ccc(Br)cc1Cl -20.5%
Cc1onc(-c2ccccc2)c1C(=O)NC(=S)NNC(=O)c1ccc(O)cc1 41%
CO[C@H]1CN(C)C(=O)c2cc(NC(=O)C3CCOCC3)ccc2OC[C@H](C)N(Cc2nccs2)C[C@H]1C -16.3%
CO[C@@H]1CN(C)C(=O)c2ccc(NS(C)(=O)=O)cc2OC[C@@H](C)N(C(=O)C2CCCCC2)C[C@H]1C 135%
CCCC(=O)Nc1ccc2c(c1)OC[C@@H](C)N(C(=O)CN(C)C)C[C@H](C)[C@@H](OC)CN(C)C2=O -17.8%
CO[C@@H]1CN(C)C(=O)c2cc(NS(=O)(=O)c3ccc(C)cc3)ccc2OC[C@H](C)N(C(=O)NC(C)C)C[C@@H]1C 59.6%
CCS(=O)(=O)Nc1ccc2c(c1)C(=O)N(C)C[C@H](OC)[C@@H](C)CN(C(=O)C1CCC1)[C@H](C)CO2 101%
COc1ccc(S(=O)(=O)NC[C@@H]2CC[C@H]3[C@H](CN3Cc3cc(F)ccc3F)O2)cc1 19.1%
CCCC(=O)Nc1ccc2c(c1)C(=O)N(C)C[C@@H](OC)[C@@H](C)CN(Cc1nccs1)[C@@H](C)CO2 1.12%
CCC(=O)Nc1ccc2c(c1)C(=O)N(C)C[C@@H](OC)[C@H](C)CN(C(=O)CC)[C@@H](C)CO2 55.8%
Clc1ccc2c(c1)C1=C(C(c3ccncc3)O2)C(c2ccc(Br)cc2)n2ncnc2N1 (stereo not drawn) 36.6%
COc1ccc(CC(=O)Nc2cccc(S(=O)(=O)N3CCCCCC3)c2)cc1OC -2.63% [at 16 µM]
CC1CCCC(C)N1CCCNC(=O)c1nn(C)c2c1CSc1ccccc1-2 (stereo not drawn) 20.6%
CN1C(=O)C2(c3ccccc31)N(C)CC(c1ccccc1)C21SC(=S)N(Cc2ccco2)C1=O (stereo not drawn) 6.82%
O=C(Nc1ccc(S(=O)(=O)N2CCCC2)cc1)c1ccc(CN2CCOCC2)cc1 -10.5%
CCN(CC)c1ccc(/C=N/N2C(C)CCCC2C)c(O)c1 (stereo not drawn) 35.2%
Nc1nonc1C(=O)NCCNCc1cc(Br)ccc1OCc1ccccc1F -2.3%
Cn1c(SCc2nc(-c3ccc(Cl)cc3)no2)nnc1-c1cccs1 -18.2%
O=C(COC(=O)c1cc(S(=O)(=O)N2CCOCC2)ccc1O)NCc1ccc2c(c1)OCO2 2.67%
Cc1ccc(COC(=O)c2cc(S(=O)(=O)N3CCCCC3)ccc2N2CCOCC2)cc1 47%
CCNC1CCC(Nc2ccnc3cc(Cl)ccc23)CC1 (stereo not drawn) -13.6%
CCC(C)NS(=O)(=O)c1ccc(S(=O)(=O)N2CCCC3(CCCCC3)C2)cc1 (stereo not drawn) -47.6%
CC(=O)Nc1ccc(NC(=O)CN(c2ccc(C34CC5CC(CC(C5)C3)C4)cc2)S(C)(=O)=O)cc1 197%
CC(CCc1ccco1)NC(=O)CCc1nnc2ccc(NCc3ccccc3Cl)nn12 (stereo not drawn) 147%
CCOc1ccccc1CNc1ncnc2ccc(-c3c(C)noc3C)cc12 -26.9%
OCC[C@@H]1C[C@@H](O)[C@H](O)[C@]2(OCc3ccccc32)O1 -30.9%
Cc1ccc2c(c1)c1c3n2CCN(CCC#N)C3CCC1 (stereo not drawn) 72.5%
COc1ccccc1S(=O)(=O)n1cc(Cc2ccccc2)c(N)n1 2.38%
C=CCNc1nc2c(c(=O)n(C)c(=O)n2C)n1CCCCCC 155%
COc1ccc(C(O)c2nc3ccccc3n2C)cc1OC (stereo not drawn) -23.7%
COc1ccc(/C(C)=N/NC(=O)c2cccc(S(=O)(=O)N3CCCC3)c2)c(O)c1 -36.4% [at 16 µM]
CCCCCn1c(C(C)NC(=O)CCC)nc2ccccc21 (stereo not drawn) -31%
CCc1nc2ccccc2c(C(=O)OCC(=O)Nc2cccc(S(=O)(=O)N3CCOCC3)c2)c1C 168%
Cc1cc2c3c(c1)C1(SCC(=O)N1c1ccc(F)cc1)C(=O)N3C(C)(C)CC2C (stereo not drawn) -68.3% [at 15 µM]
Nc1cc2c(cc1Br)[nH]c(=O)c1ccccc12 -25.2%
CCc1nnc(NC(=O)[C@@H](NC(=O)c2cccc(S(=O)(=O)N(CC)CC)c2)C(C)C)s1 39.5%
COc1ccc(N2CCN(C(=O)C3CCC(Cn4c(=S)[nH]c5ccccc5c4=O)CC3)CC2)cc1 (stereo not drawn) -44.6%
Fc1ccc(-n2nnnc2-c2cnc(-c3cccs3)nc2C(F)(F)F)cc1 91% [at 16 µM]
O=C(N/N=C/c1ccc(-n2ccnc2)cc1)c1cccs1 73.5%
Cc1ccc2c(c1)c1c3n2CCN(CC(N)=O)C3CCC1 (stereo not drawn) 81.6%
COc1ccc2[nH]c3c(N4CCC(O)(c5cccc(C(F)(F)F)c5)CC4)ncnc3c2c1 -82.8%
CCOC(=O)C(C)Oc1cccc2c(=O)n(CC(=O)NCCc3ccc(OC)c(OC)c3)ccc12 (stereo not drawn) -38.6%
CC1(C(=O)NCc2ccc3c(c2)OCO3)CCN1Cc1csc2ccccc12 (stereo not drawn) -13.3%
COc1ccc(NS(=O)(=O)c2cccc(C(=O)NNC(=O)CNC(=O)c3ccc(C)cc3)c2)cc1 35.8%
COc1ccc(NS(=O)(=O)c2ccc3c(c2)OCCO3)cc1OC -10.5%
O=C(Cc1ccc(Cl)cc1Cl)Nc1ccncc1 -15.2%
COc1ccc(/C=C/c2nc(S(=O)(=O)c3ccccc3)c(NCCCN(C)C)o2)cc1OC -36.4% [at 16 µM]
COC(=O)c1ccc(NC(=O)c2ccc(CN3CCOCC3)cc2)cc1 -20.5%
Nc1ccn([C@@H]2O[C@H](C(=O)NCc3ccc4c(c3)OCO4)[C@@H](O)[C@H]2O)c(=O)n1 14.6%
CC(C)CC#Cc1ccc2c(c1)O[C@@H](CN(C)S(=O)(=O)c1ccc(F)cc1)[C@H](C)CN([C@@H](C)CO)S2(=O)=O -29.4%
Cc1cc2ncn(S(=O)(=O)N3CCCCC3)c2cc1C 1.39%
CCN1CCN(S(=O)(=O)c2ccc(Cl)c(C(=O)Nc3ccccc3N3CCCC3)c2)CC1 21.8%
C[C@H]1CN([C@@H](C)CO)C(=O)c2cccc(NC(=O)C3CCCCC3)c2O[C@H]1CN(C)S(C)(=O)=O 11.4%
CNC[C@@H]1Oc2c(N)cccc2C(=O)N([C@@H](C)CO)C[C@@H]1C 15.9%
C[C@@H]1CN([C@@H](C)CO)C(=O)c2cccc(NC(=O)c3cnccn3)c2O[C@H]1CN(C)Cc1ccc(Cl)c(Cl)c1 95.2%
c1csc(-c2csc3ncnc(NCCCN4CCOCC4)c23)c1 -26.2%
Oc1ccc(C=NNc2ccccn2)c(O)c1 23.9% [at 16 µM]
COc1ccc(-c2nnc(Nc3nc4c(OC)cccc4s3)o2)cc1 5.13%
CCn1ncc(C2=NOC(C(=O)Nc3ccc(C)cc3)C2)c1C (stereo not drawn) 6.73% [at 16 µM]
Cc1ccc(-n2nnnc2-c2cnn(-c3ccc(F)cc3)c2C(F)(F)F)cc1 4.65%
C[C@@H]1CN([C@H](C)CO)C(=O)c2cc(NS(=O)(=O)c3ccc(F)cc3)ccc2O[C@H]1CN(C)Cc1ccc(C(F)(F)F)cc1 -41.2%
CNC[C@H]1Oc2c(NC(=O)Nc3ccc(C(F)(F)F)cc3)cccc2C(=O)N([C@@H](C)CO)C[C@H]1C 39.4% [at 16 µM]
C[C@H](CO)N1C[C@H](C)[C@H](CN(C)C(=O)Nc2ccccc2)Oc2c(NS(=O)(=O)c3ccc(F)cc3)cccc2C1=O 84.3% [at 16 µM]
Cc1ccc(Cn2ncc3c(N4CCN(c5ccc(C)cc5)CC4)ncnc32)cc1 -44.6%
Cc1ccc(-n2ncc3c(N4CCN(c5ccccc5)CC4)ncnc32)c(C)c1 181%
COc1cccc(CNc2nc(NCc3ccccc3OC)nc3ccsc23)c1 -21.1%
CCOc1ccc(-c2cc(CCCC(=O)Nc3cccc(OC)c3)no2)cc1 71.3%
Cc1cc(C(C)(C)C)oc1C(=O)N(CC(=O)NC1CCCC1)Cc1ccc(Cl)cc1 -42.4%
CCCc1cc(C(=O)NCc2ccc(OC)cc2)no1 28.6%
O=C(CC1C(=O)NCCN1Cc1cccc(F)c1)NC1CCCCC1 (stereo not drawn) -44.7%
CCN(CCn1cccn1)C(=O)CC1C(=O)NCCN1CCc1ccccc1 (stereo not drawn) -40.9%
COc1ccc(-c2cn3c(C)c(C(=O)Nc4cccc(NC(C)=O)c4)sc3n2)cc1 -22% [at 16 µM]
Cn1cc(S(=O)(=O)N2CCOCC2)cc1C(=O)Nc1cccc(Cl)c1 -25.3%
COc1cccc(CN2CCC2(C)C(=O)Nc2cccc(Oc3ccccc3)c2)c1OC (stereo not drawn) -31.8%
CC(=O)c1ccc([C@H]2C[C@@]34CN(C(=O)OC(C)(C)C)S(=O)(=O)[C@H]3C[C@H]2O4)cc1 40.5%
c1ccc(Cc2cnc(N3CCN(Cc4csc5ccccc45)CC3)nc2)cc1 16.5%
O=C(NNC(=O)C(c1ccccc1)c1ccccc1)c1ccccn1 -20.2%
CC(C)(C)n1nc(Cc2cccc3ccccc23)c2c(N)ncnc21 16.9%
C[C@@H]1CN([C@H](C)CO)C(=O)c2cccc(NC(=O)c3ccncc3)c2O[C@@H]1CN(C)Cc1ccc(C(=O)O)cc1 -18.2%
COc1ccccc1N1CCN(Cc2ccc(O)c3ncccc23)CC1 41.3%
O=C(Nc1ccc(CN2CCOCC2)cc1)c1ccc(-c2cccc(Cl)c2)o1 117%
Cc1cc(C)nc(/N=C(\N)Nc2ccc(CC(=O)OC(C)C)cc2)n1 38.8%
CCC(=O)NC(=S)Nc1cccc(Cl)c1N1CCCCC1 43.4%
COc1ccc([Si](C)(C)[C@H]2[C@H](CCO)O[C@@]3(C(=O)N(Cc4cccc(N5CCOC5=O)c4)c4ccccc43)[C@@H]2C)cc1 -36.4%
O=C(Nc1cccn(Cc2c(Cl)cccc2Cl)c1=O)c1ccc(Cl)cc1 55.6%
O=C(NCc1ccccc1)c1ccc(C(=O)NCc2ccccc2)cc1 -58.9%
